The list is not random: actives were taken first. Their share in the collection is about 2.2%.
SKN-1 inh = C. elegans SKN-1 inhibition; 360,000 compounds, 0.49% hits; C. elegans VP596 Pgst-4::GFP/RFP ratio, acrylamide-induced, 24 h; inhibition, % at 21.8 µM; AID 624304;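 active = interference check ratio from 0.5 to 1.5 plus GFP to RFP signal ratio inhibition reaching or exceeding a fixed threshold, cut at about 30% in these data, passing the limit was not always enough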
sPLA2-III inh = Inhibits HGIII-sPLA2 liposome hydrolysis, primary screen | QFRET BODIPY PC-A2 liposome hydrolysis, fluorescence | inhibition, % at 12.2 µM | 370,000 compounds, 0.56% hits;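 active = inhibition above mean plus 3 SD of compounds lying within the high and low control bounds, cut at about 19% in these data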;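 note: 0% = median of test compound wells and 100% = no enzyme DMSO wells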
Target sequence (Q9NZ20 whole entry, looked up): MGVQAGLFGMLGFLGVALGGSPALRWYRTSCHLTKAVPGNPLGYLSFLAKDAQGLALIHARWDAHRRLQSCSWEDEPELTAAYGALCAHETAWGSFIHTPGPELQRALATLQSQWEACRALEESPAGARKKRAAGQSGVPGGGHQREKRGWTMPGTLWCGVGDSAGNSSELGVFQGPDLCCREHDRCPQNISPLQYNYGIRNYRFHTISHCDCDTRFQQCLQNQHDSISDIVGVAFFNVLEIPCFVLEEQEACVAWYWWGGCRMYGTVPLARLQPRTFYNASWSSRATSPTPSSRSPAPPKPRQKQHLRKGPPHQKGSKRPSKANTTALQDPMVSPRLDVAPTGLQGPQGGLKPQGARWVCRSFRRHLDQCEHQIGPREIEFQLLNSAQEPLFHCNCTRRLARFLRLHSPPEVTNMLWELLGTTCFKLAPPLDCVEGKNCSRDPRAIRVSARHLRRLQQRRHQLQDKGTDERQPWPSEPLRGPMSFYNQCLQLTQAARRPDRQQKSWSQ
Mot1-301 SUMO = SUMOylation pathway inhibition by Mot1-301 growth rescue; S. cerevisiae Mot1-301 growth rescue, ATP luminescence, 38.5C; percent above DMSO median, 100 means doubled; growth rescue, % at 18.8 µM; 320,000 compounds, 1% hits; AID 2716;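 active = every valid replicate shows activation above 250% relative to neutral control wells; inactive = the rest, any valid replicate at or below 250%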;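 note: OY570 slx delta 5 strain wells were the positive control but not used for scaling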
Efflux pump mplx = blocks antifungal efflux pumps in multiplex yeast assay; S. cerevisiae Candida pump triplex, Nile Red efflux; AID 485275; 330,000 compounds, 0.44% hits; inhibition, % at 10 µM;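 active = plate passing quality check with inhibition over a set limit, or well fluorescence over plate mean plus 4 SD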;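 note: Nile Red retained in pooled yeast measured as flow cytometry median fluorescence; 0% = buffer negative control and 100% = Enniatin B positive control; higher means more Nile Red kept so more efflux inhibition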
Mot1 SUMO dose = yeast SUMO pathway inhibition in dose response; growth activity, percent, % at 42 µM; shares compounds with Mot1-301 SUMO; S. cerevisiae Mot1-301 galactose growth, ATP luminescence, 24 h; -100 = growth of slx-deleted rescue strain; 2,300 tested, under 10 active;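 active = Signal drops as the depositor expects, and the fitted half-maximal dose is no more than ten times the top valid tested dose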;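 note: more negative values mean stronger growth rescue toward the control strain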
Starred values were filed as active, the others as inactive.

Results for COc1ccc(OC)c(NC(=O)COC(=O)CC2CCCCC2)c1 ?
SKN-1 inh: 5; sPLA2-III inh: -7; Mot1-301 SUMO: -9; Efflux pump mplx: 0

Results for O=C(C[n+]1ccc(C(=O)N/N=C/c2ccc(Cl)cc2Cl)cc1)c1ccccc1 ?
SKN-1 inh: -1; sPLA2-III inh: -1; Mot1-301 SUMO: 712*; Efflux pump mplx: 0; Mot1 SUMO dose: 0

Results for COc1cc(N2C[C@@]3(O)CC[C@@H](O)[C@@H](OC)[C@@H]3[C@@](C)(O)[C@@H]2CC=C(C)C)cc(OC)c1OC ?
sPLA2-III inh: 10

Results for CCc1noc(C)c1C(=O)N(CC)c1nc2c(C)cccc2s1 ?
SKN-1 inh: 7; sPLA2-III inh: 6; Mot1-301 SUMO: -16; Efflux pump mplx: 0

What do the screens show for `Cc1ccc2c(c1)C1CS(=O)(=O)N(C3CCCC3)CN1C2` (centres undefined)?
sPLA2-III inh: 3

Results for C/C(CC(=O)Nc1cccc(Cl)c1Cl)=N\NC(=O)C(=O)N1CCCC1 ?
SKN-1 inh: 14; sPLA2-III inh: 1; Mot1-301 SUMO: 0; Efflux pump mplx: 0

Results for O=C(CCc1c[nH]c2ccccc12)Nc1ccc(Nc2cccnc2)c(Br)c1 ?
sPLA2-III inh: -60

Results for O=C(Nc1cnn(Cc2ccc(Cl)cc2)c1)c1ccc([N+](=O)[O-])cc1 ?
SKN-1 inh: 28; sPLA2-III inh: -17; Mot1-301 SUMO: 390*; Efflux pump mplx: 0; Mot1 SUMO dose: 1

What do the screens show for `CCc1cccc(Nc2cc(C)n(-c3cccc(CC)c3)c(=O)c2)c1`?
sPLA2-III inh: -8

Results for O=C(c1ccco1)N1CCN(C(=O)C2Cc3ccccc3CN2S(=O)(=O)c2ccc(F)cc2)CC1 (centres undefined) ?
SKN-1 inh: 7; sPLA2-III inh: -2; Mot1-301 SUMO: 901*; Efflux pump mplx: 0; Mot1 SUMO dose: 0

Results for CCOC(=O)C1CCN(CCCSc2ccccc2)CC1 ?
SKN-1 inh: -17; sPLA2-III inh: -5; Mot1-301 SUMO: 201; Efflux pump mplx: 0

Results for O=C1CN(C(=O)COC(=O)CCNS(=O)(=O)c2ccc(Cl)cc2)c2ccccc2N1 ?
SKN-1 inh: -11; sPLA2-III inh: -15; Mot1-301 SUMO: 365*; Efflux pump mplx: 0; Mot1 SUMO dose: 0

What do the screens show for `CCOC(=O)CS(=O)(=O)c1ccc2ccccc2c1`?
SKN-1 inh: -6; sPLA2-III inh: -7; Mot1-301 SUMO: 955*; Efflux pump mplx: 0; Mot1 SUMO dose: 2

How did O=C(c1ccc([N+](=O)[O-])cc1)N1CCN(c2ncc(Br)cn2)CC1 do in these assays?
SKN-1 inh: 18; sPLA2-III inh: 6; Mot1-301 SUMO: 656*; Efflux pump mplx: 0; Mot1 SUMO dose: 0

How did Cc1ccc(C)c(OCCCC(=O)N2CCOCC2)c1 do in these assays?
SKN-1 inh: -3; sPLA2-III inh: 1; Mot1-301 SUMO: 689*; Efflux pump mplx: 0; Mot1 SUMO dose: 1

Results for Cc1cc(C(=O)COc2cccc3cccnc23)c(C)n1C ?
SKN-1 inh: -9; sPLA2-III inh: -26; Mot1-301 SUMO: 598*; Efflux pump mplx: 0; Mot1 SUMO dose: 0

What do the screens show for `Cn1c(SCc2ccccc2)nnc1-c1ccco1`?
SKN-1 inh: 5; sPLA2-III inh: 7; Mot1-301 SUMO: 128; Efflux pump mplx: 0

What do the screens show for `O=C(O)CCC(=O)N1N=C(c2c(-c3ccccc3)c3cc(Cl)ccc3[nH]c2=O)CC1c1ccco1` (centres undefined)?
SKN-1 inh: 3; sPLA2-III inh: -25; Mot1-301 SUMO: 377*; Efflux pump mplx: 0; Mot1 SUMO dose: 0

How did CC(C)C(C(=O)O)N1C(=O)/C(=C/c2cccn2C)SC1=S (centres undefined) do in these assays?
SKN-1 inh: 14; sPLA2-III inh: -9; Mot1-301 SUMO: 80; Efflux pump mplx: 0

How did CCC1(c2ccccc2)NC(=O)N(CC(=O)N(C)CC(=O)Nc2ccc(F)c(F)c2F)C1=O (centres undefined) do in these assays?
SKN-1 inh: 17; sPLA2-III inh: 1; Mot1-301 SUMO: 609*; Efflux pump mplx: 0; Mot1 SUMO dose: 1

Results for COc1ccc(-c2nc(C#N)c(NC(C)c3ccccc3)o2)cc1OC (centres undefined) ?
SKN-1 inh: -11; sPLA2-III inh: 0; Mot1-301 SUMO: 417*; Efflux pump mplx: 0; Mot1 SUMO dose: 1

How did NC(=O)C1=C[C@@H](c2ccc(Br)cc2)C[C@@H](OCCCCO)O1 do in these assays?
SKN-1 inh: 5; sPLA2-III inh: 0; Mot1-301 SUMO: 554*; Efflux pump mplx: 0; Mot1 SUMO dose: 1

How did COc1ccccc1NC(=O)c1nn(-c2cccc(C(F)(F)F)c2)ccc1=O do in these assays?
SKN-1 inh: -18; sPLA2-III inh: 5; Mot1-301 SUMO: active; Efflux pump mplx: 0; Mot1 SUMO dose: 0

Results for CC1(OC(=O)C2CCCC2)C(=O)C=C2C=C(c3ccsc3)OC=C2C1=O (centres undefined) ?
SKN-1 inh: 23; sPLA2-III inh: -3; Mot1-301 SUMO: 506*; Efflux pump mplx: 0; Mot1 SUMO dose: 0

Results for C[C@@H]1CN([C@@H](C)CO)C(=O)CCCn2cc(nn2)CO[C@H]1CN(C)S(=O)(=O)c1cn(C)cn1 ?
SKN-1 inh: -8; sPLA2-III inh: 5

How did COc1ccccc1NC(=O)c1nn(C)c(C(=O)Nc2ccccc2OC)c1[N+](=O)[O-] do in these assays?
SKN-1 inh: -19; sPLA2-III inh: -2; Mot1-301 SUMO: 27; Efflux pump mplx: 0

How did CCC(=O)Nc1nc(CC(=O)Nc2ccccc2OC)cs1 do in these assays?
SKN-1 inh: 35*; sPLA2-III inh: 5; Mot1-301 SUMO: active; Efflux pump mplx: 0; Mot1 SUMO dose: 0

Results for CC[C@H]1CCCCc2ccccc2[C@@H](C(=O)C[C@@H](O)CC(C)=O)OC1=O ?
SKN-1 inh: 9; sPLA2-III inh: 6; Mot1-301 SUMO: 527*; Efflux pump mplx: 0; Mot1 SUMO dose: -1

Results for O=C(c1ccco1)N(Cc1ccc(Cl)cc1)Cc1ccco1 ?
SKN-1 inh: 10; sPLA2-III inh: -8; Mot1-301 SUMO: 8; Efflux pump mplx: 0

How did Cc1ccc(S(=O)(=O)N[C@H](C(=O)NC2CCC(C)CC2)C(C)C)cc1 (some centres undefined) do in these assays?
SKN-1 inh: -9; sPLA2-III inh: -2; Mot1-301 SUMO: -6; Efflux pump mplx: 0

Results for CC1(OC(=O)CCc2ccccc2)C(=O)C=C2C=C(c3ccc(C#N)cc3)N(CC3CC3)C=C2C1=O (centres undefined) ?
SKN-1 inh: 16; sPLA2-III inh: 0; Mot1-301 SUMO: 589*; Efflux pump mplx: 0; Mot1 SUMO dose: 0

Results for CNS(=O)(=O)/C=C/c1ccccc1CCNC(=O)OC(C)(C)C ?
sPLA2-III inh: -7

What do the screens show for `CCN(C(=O)COC(=O)c1c(-c2ccccc2)noc1C)c1c(N)n(Cc2ccccc2)c(=O)[nH]c1=O`?
SKN-1 inh: 1; sPLA2-III inh: 4; Mot1-301 SUMO: 413*; Efflux pump mplx: 0; Mot1 SUMO dose: 0
